# Inconclusive results are not listed. A number with no mark means an inactive call. The source made the active and inactive calls. The call rests on the fitted dose curve; in most records, active means well fitted inhibition curve with a large enough effect; inconclusive means small, poorly fitted or top-dose-only effect, or effect the other way; inactive means flat fitted curve, though single readings scatter.
# Target: Ubiquitin carboxyl-terminal hydrolase 2 (Homo sapiens) (UniProt O75604)
# Test: Confirmation Assay for Inhibitors of Ubiquitin-specific Protease USP2a Using CHOP2 as the Reporter; further: nearly all actives have a fitted effect of over 55% in size;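 on activity change, negative = inhibition: plate controls were DMSO wells for no effect and full inhibition by NEM control for full effect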
# Settings: USP2 core, Ub-CHOP2 coupled reporter fluorescence; series mostly up to 38.3 µM; activity change, negative = inhibition: at the top concentration
# Method in brief: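 Ub-CHOP2 cleavage coupled to reporter activation was read by fluorescence after 60 min at RT, with 25 nM final Ub-CHOP2 and substrate. Enzyme (10 nM final USP2 core) first sat 30 min with compound; data were normalized to NEM and fitted to concentration-response curves.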
# Potency means the concentration at half of the fitted maximal effect.
# Ubiquitin carboxyl-terminal hydrolase 2 (Homo sapiens), sequence (O75604 whole entry, looked up): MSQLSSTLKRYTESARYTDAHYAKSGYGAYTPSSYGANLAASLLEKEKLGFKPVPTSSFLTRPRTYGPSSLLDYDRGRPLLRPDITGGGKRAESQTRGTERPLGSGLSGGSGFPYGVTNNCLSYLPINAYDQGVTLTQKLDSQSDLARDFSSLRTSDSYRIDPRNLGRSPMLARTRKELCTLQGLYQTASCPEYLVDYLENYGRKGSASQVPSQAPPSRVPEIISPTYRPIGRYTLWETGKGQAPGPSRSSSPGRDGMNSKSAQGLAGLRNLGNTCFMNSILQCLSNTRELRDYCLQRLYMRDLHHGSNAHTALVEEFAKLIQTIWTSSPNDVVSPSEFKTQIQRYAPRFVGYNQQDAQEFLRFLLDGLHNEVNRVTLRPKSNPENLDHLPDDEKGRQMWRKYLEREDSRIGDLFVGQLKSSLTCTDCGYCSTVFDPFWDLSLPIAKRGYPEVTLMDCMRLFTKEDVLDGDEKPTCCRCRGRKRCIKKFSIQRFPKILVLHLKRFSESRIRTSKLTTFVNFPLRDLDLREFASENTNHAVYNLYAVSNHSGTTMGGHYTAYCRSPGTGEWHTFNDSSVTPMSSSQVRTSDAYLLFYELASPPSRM
Compound,"activity change, negative = inhibition [%]",Potency
COc1ccc(-n2c(SCC(=O)N3CCN(c4ccccc4)CC3)nc3c(c2=O)SCC3)cc1,-6.88,–
COC1=CCC2([N+](=O)[O-])CN(CCO)CC1([N+](=O)[O-])C2 (stereo not given),-1.18,–
CC1=CC(C)(C)N(C(=O)c2ccccc2)c2ccccc21,-0.389,–
Cc1ccc(NC(=O)Cn2nc(C)c3ccccc3c2=O)cc1F,0.67,–
COC(=O)c1ccc(NC(=O)CSC2=Nc3ccccc3C3CC=NN23)cc1 (stereo not given),0.248,–
O=C(Nc1ccc(Nc2ccncc2)cc1)c1ccc(Nc2ccnc3ccc([N+](=O)[O-])cc23)cc1[N+](=O)[O-],-16.8,–
O=C(CSc1ncccc1-c1nc2ccccc2[nH]1)Nc1ccc2c(c1)OCCO2,-2.15,–
COc1ccc(N(C(=O)C(C)C)S(=O)(=O)c2ccc(Cl)cc2)cc1,0.439,–
C[C@H](CO)N1C[C@H](C)[C@@H](CN(C)S(=O)(=O)c2ccc(Cl)cc2)Oc2ccc(NS(=O)(=O)c3ccccc3)cc2CC1=O,-2.54,–
O=C(COc1ccccc1)NCCSc1ccccc1,-2.69,–
CN1CCN(CCCCOc2ccc(F)cc2)CC1,-1.91,–
COC(=O)CSc1nc2c(c(-c3ccco3)c1C#N)CCCC2,0.57,–
C=CC[C@@H](CC(=O)N(CCO)Cc1ccccc1)C(=O)NCCOC(=O)[C@H](CC=C)CC(=O)OC(C)(C)C,-0.238,–
Cc1noc(/C=C/c2ccco2)c1S(=O)(=O)N1CCC(C(=O)N(C)Cc2ccccc2)CC1,–,14.7 µM (active)
Cc1ccc(C)c(OCC(=O)Nc2cc(NC(=O)COc3cc(C)ccc3C)cc(C(=O)O)c2)c1,-15.4,–
Cc1ccc2oc(=O)c3cnn(CC(=O)NCCCOC(C)C)c3c2c1,3.71,–
CCOC(=O)C1CCCN(C(=O)c2cc(-c3ccco3)nc3ccccc23)C1 (stereo not given),–,18.5 µM (active)
CCC(C)NC(=O)CSC1=Nc2ccccc2C2=NC(c3ccccc3)C(=O)N12 (stereo not given),0.631,–
Cc1ccc(C(=O)CSc2nnc(CNc3nc(-c4ccccc4)cs3)n2C)cc1,-6.56,–
COCCCNCCCOc1ccc(C)cc1Br,-2.1,–

Compound,"activity change, negative = inhibition [%]",Potency
CCOC(=O)c1ccc(NC(=O)C2=C(C)Nc3nc(CCCO)nn3C2c2cccc(C)c2)cc1 (stereo not given),-2.56,–
CCC/C(O)=C1\C(=O)CC(C)(C)CC1=Nc1ccc(OC)cc1OC,-6.51,–
Cc1ccccc1NC(=O)CSc1nnc(-c2ccco2)c(-c2ccco2)n1,-11.5,–
O=C(Nc1nnc(-c2ccco2)s1)C1CCCCC1,0.407,–
Cc1cc(C(=O)Nc2ccccc2N2CCOCC2)c2ccccc2n1,1.25,–
NC1=NC2(CCC(c3ccccc3)CC2)n2c(nc3ccccc32)N1 (stereo not given),1.88,–
C=CC#CC[N+]1(CC#Cc2ccccc2)CCOCC1,–,3.69 µM (active)
CCc1cc2c(=O)c(-n3cnc4ccccc43)coc2cc1O,-1.46,–
CCn1c2ccccc2c2nc3ccccc3nc21,0.685,–
O=C(Nc1ccc(Nc2ccncc2)cc1)c1ccc(Nc2ccnc3ccc([N+](=O)[O-])cc23)cc1,–,7.36 µM (active)
O=C(OCC1OC(n2ncc(=O)[nH]c2=O)C(OC(=O)c2ccccc2)C1OC(=O)c1ccccc1)c1ccccc1 (stereo not given),–,13.1 µM (active)
COc1ccc(CCNC(=O)Cc2cc(=O)[nH]c(=O)[nH]2)cc1OC,1.29,–
CCOc1ccc2nc(NC(=O)Nc3ccccc3)sc2c1,-2.42,–
CC(=O)c1c(N2CCCC2)[nH]c(-c2ccccc2)nc1=S,3.15,–
CCC(=O)c1ccc(OCC(=O)NC2CCN(Cc3ccccc3)CC2)cc1,1.54,–
CCN1C(=O)CSc2ccc(C(=O)NC3CCCCC3)cc21,2.08,–
O=C(O)CP(=O)(c1ccccc1)c1ccccc1,0.641,–
CCOc1ccc(NC(=O)N(CCCN2CCOCC2)Cc2cccnc2)cc1,0.0836,–
O=C(COC(=O)c1ccc(NS(=O)(=O)c2cccs2)cc1)Nc1nc2c(F)c(F)c(F)cc2s1,–,6.56 µM (active)
Cc1n[nH]c(C)c1S(=O)(=O)N1CCCC(C(=O)Nc2nccs2)C1 (stereo not given),1.19,–

# From PubChem BioAssay AID493168 (National Center for Advancing Translational Sciences (NCATS), 2011)
